From PubChem BioAssay (NCI)
The panel holds about 83,000 compounds, 20% with a hit somewhere; the sample as a whole holds those more often.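 The test compound was applied at a single concentration to cells in 96-well plates for 48 hours, and percent growth was recorded.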 Calls of active or inactive are those of the source. The calls were made as follows: active = growth percent below 10; inactive = the rest.

Legend:
Test in all cases: NCI-60 one-dose screen, 48 h (100 = growth as untreated, 0 = no growth, -100 = all killed)
Details in all cases: 10 µM unless noted
[1] = system: NCI-H23 lung
[2] = system: NCI-H226 lung
[3] = system: NCI-H322M lung
[4] = system: HOP-62 NSCLC
[5] = system: NCI-H460 lung
[6] = system: HOP-92 NSCLC
[7] = system: NCI-H522 lung
[8] = system: A549/ATCC NSCLC
[9] = system: 786-0 renal
[10] = system: COLO 205 colon
[11] = system: DU-145 prostate
[12] = system: K-562 leukemia
[13] = system: MALME-3M melanoma
[14] = system: MDA-MB-231 breast
[15] = system: RXF 393 renal
[16] = system: SF-268 CNS
[17] = system: SF-295 CNS
[18] = system: SF-539 CNS
[19] = system: UACC-257 melanoma
[20] = system: M14 melanoma

Measured: growth

CCN1CCN(c2nc(C)cc(N(CCCNc3ccnc4cc(Cl)ccc34)Cc3ccco3)n2)CC1
active: [10] -21.2% | [12] 8.16% | [13] -6.8% | [18] -63.5% | [19] -2.43% | [20] -76%
inactive: [1] 62.2% | [2] 86.4% | [3] 63.5% | [4] 52.1% | [5] 39.9% | [6] 65.3% | [7] 71.6% | [8] 50.4% | [9] 64.8% | [11] 55.5% | [14] 11.6% | [15] 48.5% | [16] 55.7% | [17] 51%

N#C/C(=C\c1ccc(-c2cccc(C(F)(F)F)c2)o1)c1nc(-c2ccco2)cs1
inactive: [1] 91.8% | [2] 84.1% | [3] 89.2% | [4] 105% | [5] 94.4% | [6] 86.9% | [7] 90% | [8] 104% | [9] 102% | [10] 118% | [11] 105% | [12] 92.3% | [13] 93.8% | [14] 78.9% | [15] 107% | [16] 99.8% | [17] 94.2% | [18] 91.4% | [19] 105% | [20] 97.8%

O=C1c2cc3c(cc2-c2c1c1ccc(Cl)cc1c(=O)n2C[C@H](O)[C@@H](O)[C@H](O)CO)OCO3
active: [1] -18% | [2] -49.6% | [4] -43.1% | [5] 0.505% | [7] -59.5% | [8] -75.8% | [9] 4.87% | [10] -16.6% | [11] 3.84% | [13] -28.2% | [14] 6.7% | [15] -47% | [16] 7% | [17] -5.74% | [18] -39.8% | [19] -49.4% | [20] 4.34%
inactive: [3] 12.6% | [6] 12.4% | [12] 12%

c1cc(N2CCCC2)c2nc(-c3[nH]ncc3Nc3ncnc4[nH]ccc34)[nH]c2c1
active: [1] -45.3% | [2] -40.4% | [3] -21.1% | [4] -13.6% | [5] -4.99% | [6] -1.33% | [7] -11.3% | [8] -7.17% | [9] -26.1% | [10] -65.9% | [11] -4.71% | [12] 6.25% | [13] -41.4% | [14] -15.2% | [15] -75.9% | [16] -25.1% | [17] -34% | [18] -54.3% | [19] -12.8% | [20] -77.1%

Cn1c(/C(C#N)=C/c2ccc3ccccc3c2)cc2ccccc21
inactive: [1] 19.4% | [2] 40.5% | [3] 48.9% | [4] 38.2% | [6] 64.8% | [7] 27.1% | [8] 29.8% | [9] 34.1% | [11] 14.9% | [12] 13.9% | [13] 46.5% | [15] 41.1% | [16] 42.9% | [19] 84.8%
active: [5] 6.27% | [10] 2.87% | [14] 5.53% | [17] 3.45% | [18] 3.9% | [20] 5.87%

Cc1cc(N2CCOCC2)nc(N(CCCNc2ccnc3cc(Cl)ccc23)Cc2ccco2)n1
inactive: [1] 35.3% | [2] 74.7% | [3] 28.7% | [4] 12.9% | [5] 18.8% | [6] 34% | [7] 40.2% | [8] 18.9% | [9] 42.1% | [11] 52.6% | [13] 53.6% | [14] 19.6% | [15] 21.2% | [16] 50.7% | [17] 16.6% | [19] 85%
active: [10] 3.4% | [12] 4.98% | [18] -2.57% | [20] -3.48%

C[Si](C)(C)Cc1ccccc1
inactive: [1] 102% | [2] 114% | [3] 119% | [4] 99.9% | [5] 120% | [6] 110% | [7] 139% | [8] 120% | [9] 98% | [10] 139% | [11] 125% | [12] 126% | [13] 115% | [14] 115% | [15] 132% | [16] 122% | [17] 103% | [18] 107% | [19] 112% | [20] 104%
